Measured values as given in PubChem BioAssay AID492947 (National Center for Advancing Translational Sciences (NCATS), 2010).
In all, about 330,000 compounds went through this assay and about 80 (0.02%) were called active. The call rests on the fitted dose curve; in most records, active means well fitted activation curve with a large enough effect; inconclusive means small, poorly fitted or top-dose-only effect; inactive means flat fitted curve, though single readings scatter. Many of the other results were omitted from the sample, so actives are more common in it than they were.

molecular target: Beta-2 adrenergic receptor (Homo sapiens) (UniProt P07550); assay: qHTS assay of beta-arrestin-biased ligands of beta2-adrenergic receptor; settings: beta-arrestin recruitment to beta2AR, cell-based reporter; series mostly up to 46.1 µM; activation: at the top concentration; further: nearly all actives have a fitted effect of over 65% in size;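 on activation: 0% = DMSO controls and full agonism = EC100 isoproterenol or metaproterenol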
Text: NIH Molecular Libraries Probe Production Network [MLPCN]
NIH Chemical Genomics Center [NCGC]
PI: Bryan Roth and Bob Lefkowitz
The concept of biased agonism is an emerging concept of molecular pharmacology which proposes that seven transmembrane receptors (7TMRs) or G protein-coupled receptors (GPCRs), exist in multiple signaling conformations and complexes and that ligands (either agonists or antagonists) can induce signaling biased responses for distinct signal transduction cascades.
Furthermore, accumulating evidence over the last decade has drawn attention to a novel function of beta-arrestins as signal transducers that scaffold various signaling molecules upon activation of 7TMRs. […] This beta-arrestin-biased signaling presumably leads to distinct physiological outcomes from those by G protein activation.
Additionally, the active receptor conformations which […] on this beta-arrestin signaling are likely different from those activating G protein signaling
The goal of this screening project will be to discover and optimize novel beta-arrestin-biased ligands for beta2-AR signaling. A luminescent cell-based assay for beta2-AR-mediated agonism, known as the Tango assay, has been validated in which ligand binding of a recombinant beta2-AR and subsequent recruitment of a recombinant beta-arrestin lead to the release of the transcriptional activator tTA, which upregulates transcription of a tTA-responsive luciferase gene. […] Compounds were screened as a concentration-titration series that ranged from 46 microM to 0.6 nM.
NCGC Assay Protocol Summary:
Tango cells were dispensed into white, solid, tissue-culture-treated 1536-well plates at 1500 cells/well in DMEM, containing 1% fetal bovine serum (FBS). Then, 23 nL of compounds or DMSO were delivered to each well using a pin tool. Plates were incubated at 37 degrees C, 5% CO2 for 18 hr. Then 2.5 uL luminescent substrate mix (in-house prepared: 150 mM Tris-Cl, pH 7.6, 3 mM MgCl2, 1% Triton X-100, 5 mM DTT, 0.5 mM CoA, 0.15 mM ATP, 0.44 mM D-luciferin, final concentrations) was added to each well. Plates were then incubated for 15 minutes at room temperature, and subsequently measured on a ViewLux plate reader for luminescent signal using a clear filter with a 10 second exposure and 2x binning. The %Activity was determined from the corrected luminescence values.
Concentration-response curves were fitted to the signals arising from the resulting luminescence. The concentration-effect curves were then classified based on curve quality (r2), response magnitude and degree of measured activity, and compounds were subsequently categorized based on their curve class.
Keywords: biased agonism, beta2-AR, beta-arrestin, GPCR, 7TMR, Tango, luminescence, MLSMR, MLPCN, NIH Roadmap, qHTS, NCGC
Potency means the concentration at half of the fitted maximal effect.

Chain of Beta-2 adrenergic receptor (Homo sapiens) (P07550 whole entry, looked up): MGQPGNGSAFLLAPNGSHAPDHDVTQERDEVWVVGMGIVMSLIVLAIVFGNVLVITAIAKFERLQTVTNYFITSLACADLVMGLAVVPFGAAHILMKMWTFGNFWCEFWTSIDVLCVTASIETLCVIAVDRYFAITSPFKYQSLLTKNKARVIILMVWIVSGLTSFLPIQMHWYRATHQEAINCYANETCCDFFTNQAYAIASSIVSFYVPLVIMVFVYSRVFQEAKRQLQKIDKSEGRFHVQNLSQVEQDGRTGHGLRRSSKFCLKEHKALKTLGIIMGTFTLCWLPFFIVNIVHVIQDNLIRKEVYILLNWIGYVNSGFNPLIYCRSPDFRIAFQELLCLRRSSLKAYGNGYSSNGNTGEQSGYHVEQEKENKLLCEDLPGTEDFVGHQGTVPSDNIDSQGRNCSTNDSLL

| SMILES | activation | Potency |
| --- | --- | --- |
| O=C(Nc1c(-c2ccccc2)nc2c(Br)cc(Br)cn12)c1ccco1 | -0.134% (inactive) | – |
| CCN(CC)Cc1csc2ccc(Br)cc12 | 0.52% (inactive) | – |
| CCC(C)NC(=O)c1nn(C)c(=O)c2ccccc12 (stereo unspecified) | 0.002% (inactive) | – |
| CC(C)[C@H](NC(=O)c1ccc(F)cc1)C(=O)OCC(=O)NC(=O)c1cccn1C | -0.698% (inactive) | – |
| CC(=O)N/C(=C\c1ccccc1)C(=O)OC(C)C(=O)N(C)c1ccccc1 (stereo unspecified) | -0.203% (inactive) | – |
| COc1ccccc1OCc1ccc(C(=O)NC(C)c2ccccc2)o1 (stereo unspecified) | -0.353% (inactive) | – |
| CC1Cc2ccccc2N1C(=O)Cn1cnc2ccccc2c1=O (stereo unspecified) | -1.41% (inactive) | – |
| CC(=O)c1cccc(NC(=O)CN2C(=O)c3cccnc3Oc3ccc(Cl)cc32)c1 | -0.648% (inactive) | – |
| CC1CC(c2ccccc2)n2nc(NC(=O)c3cccs3)nc2N1 (stereo unspecified) | -0.19% (inactive) | – |
| CC1CN(CCCOc2ccccc2-c2ccccc2)CC(C)O1 (stereo unspecified) | -0.144% (inactive) | – |
| CC(C)(C)CC(C)(C)NCC(O)COCCOc1ccc(Br)cc1 (stereo unspecified) | -1.41% (inactive) | – |
| CNc1nccc(-c2ccc(Cl)cc2)c1C#N | -0.419% (inactive) | – |
| O=C(CSc1ccc(-c2ccc(-n3cccn3)cc2)nn1)Nc1ccc([N+](=O)[O-])cc1 | -0.051% (inactive) | – |
| Cc1ccc(C(=O)N2CC(=O)Nc3ccc(F)cc3C2c2ccc(F)cc2)cc1 (stereo unspecified) | 0.502% (inactive) | – |
| CCOC(=O)C1CCN(C(=O)COC(=O)C2CCN(S(=O)(=O)c3ccc4c(c3)OCCO4)CC2)CC1 | -0.237% (inactive) | – |
| CCOC(=O)c1sc(N)c(C#N)c1COC(=O)C1=COCCO1 | -0.132% (inactive) | – |
| C=CCNC(=S)N/N=C/c1ccc(OCc2ccccc2)cc1 | 0.0669% (inactive) | – |
| COc1ccc([N+](=O)[O-])cc1NC(=O)C(C)OC(=O)C1c2ccccc2Oc2ccccc21 (stereo unspecified) | -0.921% (inactive) | – |
| FC(F)(F)c1cc(C(F)(F)F)c2ccc(N3CCN(c4ccccc4)CC3)nc2n1 | 0.785% (inactive) | – |
| COc1ccccc1CNS(=O)(=O)CC12CCC(CC1=O)C2(C)C (stereo unspecified) | 0.226% (inactive) | – |
| COc1cc(NC(=O)c2ccc(-c3csc(C)n3)cc2)c(OC)cc1Cl | -0.0491% (inactive) | – |
| CCOc1ccc2c(c1)c(=O)c(S(=O)(=O)c1ccc(C)cc1)cn2CC | -0.562% (inactive) | – |
| [O-][N+]12CCCCC1CCCC2CO (stereo unspecified) | -1.12% (inactive) | – |
| CC1CCCC(NC(=O)c2cc(-c3ccncc3)nc3ccccc23)C1C (stereo unspecified) | -0.497% (inactive) | – |
| CN(C(=O)CSc1nnc(-c2ccc(C(C)(C)C)cc2)n1C)C1CCS(=O)(=O)C1 (stereo unspecified) | -0.268% (inactive) | – |
| COc1ccc(N=Nc2c(-c3ccc(OC)cc3)[nH]oc2=O)cc1 | 0.159% (inactive) | – |

| SMILES | activation | Potency |
| --- | --- | --- |
| C=CCNC(=S)N/N=C/c1ccc(C)s1 | – | 5.62 µM (active) |
| Cc1ccc(C(C(=O)NCC2CCCO2)N(C(=O)c2snc(C(N)=O)c2N)c2ccc(C(C)C)cc2)o1 (stereo unspecified) | 0.458% (inactive) | – |
| Cc1ccc(/C=N/NC(=O)CN2CCN(Cc3ccccc3)CC2)s1 | 5.3% (inactive) | – |
| COC(=O)C1(C)NC(c2ccc(C)cc2)C2C(=O)N(c3ccc(F)cc3)C(=O)C21 (stereo unspecified) | -0.0353% (inactive) | – |
| CCN(Cc1ccccc1)C(=O)CSc1nc(C)cc2c1C(=O)OC2 | 0.268% (inactive) | – |
| O=C(COc1ccc(Cl)cc1)NCc1nnc(SCC(=O)NCC2CCCO2)o1 (stereo unspecified) | 0.293% (inactive) | – |
| O=C(c1cc2ccccc2o1)N1CCN(c2cccc(C(F)(F)F)c2)CC1 | -0.96% (inactive) | – |
| COc1ccc(CNS(=O)(=O)c2cc3c4c(c2)CCN4C(=O)CC3)cc1 | 0.0665% (inactive) | – |
| CC1(C)O[C@H]2CC(=O)OCC23[C@H]2CC[C@@]4(C)[C@H](c5ccoc5)OC(=O)[C@H]5O[C@]54[C@]2(C)C(=O)C[C@@H]13 (stereo partly specified) | -0.047% (inactive) | – |
| CCOC(=O)N1CCC(NC(=O)CCc2cn(C)c3ccccc23)CC1 | -0.0838% (inactive) | – |
| CC1CCN(c2oc(-c3ccccc3F)nc2C#N)CC1 | -0.667% (inactive) | – |
| COc1ccc(Cn2c(-c3ccc(Cl)cc3)c[n+]3ccccc23)cc1 | -0.0012% (inactive) | – |
| Cc1ccccc1NC(=O)C(C)OC(=O)CCC(=O)N(CC(C)C)c1c(N)n(CC(C)C)c(=O)[nH]c1=O (stereo unspecified) | -0.281% (inactive) | – |
| C=CCn1c(SCC(=O)NC23CC4CC(CC(C4)C2)C3)nc(O)cc1=O | -0.0159% (inactive) | – |
| Cc1ccc(NC(=O)CN(C)C(=O)COC(=O)c2nccnc2N)cc1 | -0.155% (inactive) | – |
| COc1ccc2ccccc2c1CNCc1ccccn1 | 0.39% (inactive) | – |
| O=C(Cn1nnc2ccccc2c1=O)Nc1cc(C(F)(F)F)ccc1N1CCOCC1 | -0.629% (inactive) | – |
| Cc1cc(NC(=O)CSc2nccn2-c2ccc([N+](=O)[O-])cc2)no1 | -0.528% (inactive) | – |
| CN(CC(=O)Nc1ccc(F)c(F)c1F)C(=O)Cn1cnc2c1c(=O)n(C)c(=O)n2C | -0.0001% (inactive) | – |
| CCN(CC(=O)Nc1ccccc1C(F)(F)F)C(=O)CSCc1c(C)noc1C | 0.203% (inactive) | – |
| Cc1ccc(SCC(=O)NNC(=O)c2ccc(S(C)(=O)=O)cc2)cc1 | -1.22% (inactive) | – |
| COc1ccc(NC(=O)Cn2c(-c3ccc(OC)cc3)cn(-c3ccc(C)cc3)c2=O)cc1 | 3% (inactive) | – |
| COc1ccc(C(=O)N(CCN2CCOCC2)CC(=O)NC2CCCC2)cc1OC | -0.299% (inactive) | – |
| CC(C)C(c1nnnn1C(C)(C)C)N1CCN(Cc2cccnc2)CC1 (stereo unspecified) | 0.227% (inactive) | – |
| CC(C)CC[n+]1ccn(C2=C([O-])c3ccccc3C(=O)/C2=N\S(=O)(=O)c2ccccc2)c1 | -0.852% (inactive) | – |
